# From PubChem BioAssay
# A selection: hits, their analogues and other compounds. The true share with any hit is near 19%.
# ELG1 DNA repair = qHTS screen for small molecules that inhibit ELG1-dependent DNA repair in human embryonic kidney (HEK293T) cells expressing luciferase-tagged ELG1 | HEK293T ELG1-luciferase reporter, luminescence, 16 h; DNA damage induced by 5-fluorouridine | Potency, µM (highest dose often 46.1 µM), for inactives: at the top dose activity change, negative = inhibition, actives largely listed as inhibitors | actives 2.3% (n = 330,000) | AID 504467, 2011; note: potency is the fitted concentration of half-maximal effect; nearly all actives have a fitted effect of over 55% in size
#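 Step one: seed 2,000 cells per well. Step two: pin-transfer compound or DMSO alongside 5-fluorouridine. Step three: incubate 16 hr, 37 °C, 5% CO2. Step four: add ONE-Glo, wait 30 min, read luminescence.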
# TDP1 inh = qHTS Assay for Inhibitors of Tyrosyl-DNA Phosphodiesterase (TDP1). recombinant TDP1, AlphaScreen DNA substrate cleavage. actives 0.28% (n = 350,000). Tyrosyl-DNA phosphodiesterase 1 (Homo sapiens), Q9NUW8. Potency, µM (highest dose often 130 µM), for inactives: at the highest dose activity change, negative = inhibition, actives largely listed as inhibitors. AID 485290, 2010; note: potency is the fitted concentration of half-maximal effect; nearly all actives have a fitted effect of over 40% in size
# Target sequence (Q9NUW8 whole entry, looked up): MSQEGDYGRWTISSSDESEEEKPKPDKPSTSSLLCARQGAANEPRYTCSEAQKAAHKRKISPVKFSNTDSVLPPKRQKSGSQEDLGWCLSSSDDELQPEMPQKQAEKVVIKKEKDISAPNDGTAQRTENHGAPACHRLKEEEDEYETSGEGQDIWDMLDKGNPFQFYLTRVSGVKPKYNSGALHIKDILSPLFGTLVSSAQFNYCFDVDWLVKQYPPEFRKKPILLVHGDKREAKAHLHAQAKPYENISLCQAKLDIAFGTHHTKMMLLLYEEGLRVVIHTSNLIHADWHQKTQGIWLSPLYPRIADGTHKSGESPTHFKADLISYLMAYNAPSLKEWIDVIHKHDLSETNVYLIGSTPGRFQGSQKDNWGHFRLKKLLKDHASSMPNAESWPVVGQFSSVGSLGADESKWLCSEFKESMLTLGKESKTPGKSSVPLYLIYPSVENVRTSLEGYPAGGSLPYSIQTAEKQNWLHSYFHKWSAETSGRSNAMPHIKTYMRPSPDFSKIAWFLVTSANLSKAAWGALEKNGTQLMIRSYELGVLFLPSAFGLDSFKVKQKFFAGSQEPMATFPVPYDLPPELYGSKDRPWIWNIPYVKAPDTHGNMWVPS
#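 Compounds were preincubated with Tdp1 (1 nM final) for 15 min at room temperature before substrate (15 nM final) started a 5 min reaction; beads (10 ug/ml final) were then added for 10 min before AlphaScreen detection.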
# IL-1B inflam inh = qHTS for Inhibitors of Inflammasome Signaling: IL-1-beta AlphaLISA Primary Screen; activity change, % at 57.5 µM; actives 4.7% (n = 360,000); AID 743279, 2014; THP-1 LPS/ATP IL-1B secretion, AlphaLISA, 16 h; active compounds read low; in the data active = activity change below about -50%; inconclusive = mostly about -30% to -49%
#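 THP-1 cells pretreated 1 hr with compounds (up to 57.5 uM final), then stimulated with LPS (250 ng/mL final) plus ATP (1.25 mM final); secreted IL-1B measured by AlphaLISA after 16 hr, decreased signal indicating inhibition.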
# DT40 TDP1 no CPT = qHTS for Inhibitors of human tyrosyl-DNA phosphodiesterase 1 (TDP1): qHTS in cells in absence of CPT | actives 15% (n = 420,000) | Potency, µM (doses to about 46.2 µM), without a hit: at the top dose activity change, negative = growth inhibition, most hits filed as inhibitors | DT40 Tdp1-/- hTDP1 cells, no CPT, ATP luminescence, 48 h | AID 686978, 2013; note: potency is the fitted concentration of half-maximal effect; nearly all actives have a fitted effect of over 55% in size
#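 No-CPT arm: Tdp1-/-;hTDP1 DT40 cells (400/well) plus compounds, incubated ≥48 hr at 37 °C. Readout CellTiter-Glo luminescence.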
# Giardia kill = Small Molecules that selectively kill Giardia lamblia: qHTS. Giardia lamblia trophozoite viability. actives 0.15% (n = 340,000). activity change, % at 7.66 µM, hits read low. AID 540267, 2011; in the data active = activity change below about -80%; inconclusive = between about -30% and that limit;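 note: parasites exposed to compound for two days anaerobically before the ATP read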
#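 Compounds were tested on trophozoites seeded at 100 cells/well and held 48 hrs at 37 deg C anaerobically. An ATP-based luminescent kit measured the remaining live cells.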
# TDP1 cell CPT = qHTS for Inhibitors of human tyrosyl-DNA phosphodiesterase 1 (TDP1): qHTS in cells in presence of CPT; chicken DT40 Tdp1-/-;hTDP1 cells + 20 nM CPT, ATP luminescence, 48 h; Potency, µM (titrated, usually from 46.2 µM), for the others: at the highest dose activity change, negative = growth inhibition, hits mostly inhibitors; actives 12% (n = 420,000); AID 686979, 2013; note: potency is the fitted concentration of half-maximal effect; nearly all actives have a fitted effect of over 55% in size
#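 Cell growth measured by CellTiter-Glo luminescence after a minimum 48 h, 37 C compound exposure with 20 nM CPT in Tdp1-knockout DT40 cells stably expressing hTDP1, seeded 400/well; qHTS titration format.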
# Numbers without * were called inactive; i = inactive; ? = inconclusive; nt = not tested or not shown; ! = a repeat was not active; [ ] = dose if it differs, or a comment. Unless noted, calls come from the whole dose curve; as a rule, active = well fitted curve in the direction sought with a large enough effect; inconclusive = small, poorly fitted or top-dose-only effect, or another doubt; inactive = no such curve, though single readings can be large; an effect the other way counts as inactive or inconclusive. % is set by controls: 0 for no effect and ±100 for the full control effect.
SMILES,ELG1 DNA repair,TDP1 inh,IL-1B inflam inh,DT40 TDP1 no CPT,Giardia kill,TDP1 cell CPT
O=c1oc2ccccc2c(N2CCCCC2)c1[N+](=O)[O-],-2.1%,1.9%,-50.3*,16.4µM*,-15.0,16.4µM*
COc1ccc(/C=C/C(=O)c2c(OC)cc(O)cc2OC)cc1,nt,17.4%,nt,nt,nt,nt
COc1ccccc1N1CCN(/N=C/c2cccc(OC)c2O)CC1,?,-3.5%,-0.1,?,1.2,-17.5%
CC(C)Cn1c(N)c(C(=O)CSc2nc3ncc(Cl)cc3[nH]2)c(=O)n(C)c1=O,?,-14.4%[0.505 µM],?,16.4µM*,-9.0,?
CCCc1[nH]nc2c1C(c1ccccc1OC)C(C#N)=C(N)O2 (centres undefined),18.5%,4.8%,-53.1*,?,-4.2,?
CCN(CC(=O)Nc1c(F)cccc1F)C(=O)c1ccc(COc2ccccc2)o1,4.0%,nt,-5.2,-21.9%,5.0,-16.4%
Cn1c(N2CCC(C(N)=O)CC2)nc2c1c(=O)n(Cc1cccc(Br)c1)c(=O)n2C,-9.2%,5.8%,0.0,?,-0.7,?
COc1ccc2nc3oc(C(=O)N4CCN(c5cc(C)ccc5C)CC4)cc3cc2c1,nt,-7.0%,nt,?,nt,?
Cc1ccc(NC(=O)Cn2c(=O)n(CCCCC(=O)NCc3ccc4c(c3)OCO4)c(=O)c3ccccc32)cc1,nt,-3.6%,nt,-2.2%,nt,-24.6%
C/C(=N\NC(=O)c1c(Cl)c(C)nn1C)c1cccc(NC(=O)c2cccc(F)c2)c1,?,1.0%,i,23.1µM*,7.9,?
CCOc1ccc(C(C)=O)cc1COc1cccnc1[N+](=O)[O-],-18.8%,nt,25.2,6.51µM*,?,6.51µM*
CC(=O)OC1CC(O)C(C)(C)C2CC(OC(C)=O)[C@]3(C)C(CC[C@@]4(C)C(c5ccoc5)OC(=O)C5OC534)[C@]12C (some centres undefined),nt,13.6%[56.1 µM],nt,10.1%,nt,4.6%
CCC1(c2cccc(Cl)c2)NC(=O)N(Cc2cc(C(=O)OC)c(C)o2)C1=O (centres undefined),?,-2.6%,1.9,18.4µM*,3.8,25.9µM*
COCCCN(Cc1ccco1)C(=O)c1cc2c(s1)-c1ccccc1OC2,nt,-1.0%,nt,nt,nt,nt
CCOC(=O)c1cnc2ccc(OCC)cc2c1NCc1ccccc1OC,?,1.2%,-88.8*,5.17µM*,-14.5,5.17µM*
CCN(CC)CCN1C(=O)C2C(C(=O)Nc3cccc(SC)c3)C3C=CC2(O3)C1C(=O)NC1CCCC(C)C1C (centres undefined),11.6%,-15.9%,-29.1,?,-7.0,?
O=S(=O)(Nc1nccs1)c1cnc(Cl)c(Br)c1,-1.9%,5.5%,14.0,?,-15.9,?
COc1ccccc1CN1CCNC(=O)C1=O,nt,-3.8%,nt,-15.0%,nt,-25.0%
COc1ccc(-c2nc3c(c4c2C[C@H](c2ccccc2)OC4)CN(C(=O)N[C@@H](C)c2ccccc2)CC3)c(C)c1,nt,13.4%[12.3 µM],nt,nt,nt,nt
O=C(COC(=O)/C=C/c1cn(-c2ccccc2)nc1-c1ccc2c(c1)OCCO2)NC1CCS(=O)(=O)C1 (centres undefined),18.3µM*,nt,?,20.6µM*,-4.0,?
COc1ccc2sc(-c3ccc(S(C)(=O)=O)cc3)c(-c3ccc(SC)cc3)c2c1,13.4%,0.0%,-9.8,?,-8.3,25.9µM*
CC1=CC(C)(C)N2C(=O)C3(C(C#N)=C(N)Oc4cc(C)oc(=O)c43)c3cc(C)cc1c32 (centres undefined),nt,nt,0.0,-1.8%,12.4,-6.3%
N/C(=N\c1nc2c(c(=O)[nH]1)CCCC2)Nc1ccccc1,14.3%,1.0%,5.8,?,-19.6,-26.7%
CCCCC[C@@H](C)N1C[C@H](COCc2ccccc2)Oc2cc(N3CC[C@H](O)C3)ccc2S1(=O)=O,nt,nt,-16.9,?,nt,?
CC(=O)c1ccc(Nc2nc(C(N)Cc3ccc(C(F)(F)F)cc3)cs2)cc1 (centres undefined),nt,nt,?,16.4µM*,nt,14.6µM*
SMILES,ELG1 DNA repair,TDP1 inh,IL-1B inflam inh,DT40 TDP1 no CPT,Giardia kill,TDP1 cell CPT
CCn1c2ccccc2c2cc(NC(=O)c3cc(OC)c(OC)c(OC)c3)ccc21,-19.5%,2.0%,14.4,1.3µM*,-9.2,1.3µM*
O=C(NCCC1=CCCCC1)c1ccc(F)c(S(=O)(=O)N2CCOCC2)c1,?,2.0%,29.4,?,-3.3,-23.5%
COC(=O)c1cc(S(=O)(=O)n2nc(C)c(Br)c2C)c(Cl)cc1Cl,6.6%,5.1%,-85.1*,14.6µM*,-2.6,25.9µM*
CC(C)n1cc(C(=O)c2cc(Br)ccc2O)cc(C#N)c1=O,-27.9%,5.9%,-18.0,18.4µM*,-12.8,?
CCOC(=O)C1=NN(c2ccccc2)C2=NC(C)=C(C(=O)OC)C(c3ccc(C)cc3)N12 (centres undefined),-5.4%,1.8%,0.0,-13.2%,-21.6,-18.9%
CCN(Cc1ccncc1)S(=O)(=O)c1ccc(C(C)=O)cc1,6.51µM*,7.1%,-0.1,11.6µM*,1.3,16.4µM*
Cc1ccccc1OCCC(=O)N1CCN(S(=O)(=O)c2ccc(Br)cc2)CC1,?,1.5%[0.505 µM],-13.4,23.1µM*,6.8,?
C=CC(=O)Nc1cccc(Oc2ccnc(Nc3ccc(N4CCN(C)CC4)cc3)n2)c1,nt,nt,-101.0*,16.4µM*,-2.3,?
COc1cccc(-c2cc(C(=O)NCCc3ccc(C)cc3)[nH]n2)c1,nt,2.8%,nt,?,nt,3.7%
COc1cc(NC(=O)N2CCC3(CC2)Nc2ccccc2-n2cccc23)cc(OC)c1OC,nt,10.8%,nt,?,nt,20.6µM*
Cc1ccc(C(=O)CSc2nc3cc(C(=O)NC4CCCC4)ccc3c(=O)n2CC2CCCO2)c(C)c1 (centres undefined),nt,-2.6%,nt,?,nt,10.3µM*
O=C(Cc1ccc(S(=O)(=O)N2CCOCC2)s1)N(Cc1ccccc1)c1ccccc1,?,-4.8%[0.505 µM],-7.5,20.6µM*,21.1,?
COc1ccc(OC)c(NC(=O)c2c(C)oc3ncnc(N4CCOCC4)c23)c1,nt,5.3%,nt,?,nt,?
COC(=O)c1nnc(C(=O)NCc2ccccc2)c2[nH]c3ccccc3c12,nt,8.7%,nt,nt,nt,nt
COc1cc2[nH]c(=O)n(CCC(=O)N3CCN(c4cc(Cl)ccc4C)CC3)c(=O)c2cc1OC,8.2µM*,2.4%,-7.6,?,-12.6,?
